Screening results deposited in PubChem by National Center for Advancing Translational Sciences (NCATS).
S-ASM inh: blocks human secretory acid sphingomyelinase; placental ASM, HMU-PC fluorogenic substrate, 60 min; P17405; 340,000 tested, 0.006% active; Potency, µM (doses to about 57.5 µM), inactives show at the top dose activity change, negative = inhibition, usual class: inhibitors; further: potency means the concentration at half of the fitted maximal effect
Target sequence (P17405 47-631 limits assumed): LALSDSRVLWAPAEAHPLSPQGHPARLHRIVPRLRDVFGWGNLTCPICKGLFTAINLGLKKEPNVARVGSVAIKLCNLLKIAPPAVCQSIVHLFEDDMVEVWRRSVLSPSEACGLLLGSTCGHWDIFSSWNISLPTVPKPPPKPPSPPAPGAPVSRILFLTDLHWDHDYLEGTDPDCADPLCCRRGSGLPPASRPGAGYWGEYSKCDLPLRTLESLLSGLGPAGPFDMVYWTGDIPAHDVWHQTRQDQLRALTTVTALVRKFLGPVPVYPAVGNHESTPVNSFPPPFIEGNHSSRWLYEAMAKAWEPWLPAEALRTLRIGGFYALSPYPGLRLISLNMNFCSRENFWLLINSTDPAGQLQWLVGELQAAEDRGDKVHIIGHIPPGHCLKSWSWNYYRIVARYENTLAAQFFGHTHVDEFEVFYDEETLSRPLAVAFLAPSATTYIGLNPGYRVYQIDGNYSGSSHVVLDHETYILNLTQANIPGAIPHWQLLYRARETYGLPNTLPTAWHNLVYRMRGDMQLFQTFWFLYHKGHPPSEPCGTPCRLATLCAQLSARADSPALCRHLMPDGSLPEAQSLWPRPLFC
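HMU-PC0 cleavage (9 uM final) by human placental ASM, 60 min at 37 °C following 10 min compound exposure at RT; stopped at pH 10, fluorescence Ex 386/Em 447 nm.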
TGFb inhibitor: TGF-b pathway inhibition; 410,000 tested, 1.2% active; HepG2 CAGA-GFP TGF-b/SMAD3 reporter, GFP fluorescence, 18 h; TGF-beta stimulated, 500 pg/mL final; AID 588855; Potency, µM (highest dose often 46.1 µM), inactives show at the top dose activity, negative = inhibition, most hits filed as inhibitors; further: potency means the concentration at half of the fitted maximal effect; on the % scale 0 is the no-effect control and ±100 the full control effect; nearly all actives have a fitted effect of over 65% in size
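Inhibition was scored as loss of TGF-beta-induced (500 pg/mL final, 18 hours, 37 degrees C) GFP in HEPG2 cells carrying a CAGA-GFP reporter, in DMEM with 1% FBS. Well GFP was summed per cell; Activity was normalised to unstimulated and stimulated DMSO wells, then concentration-response fitting.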
DT40 TDP1 no CPT: qHTS for Inhibitors of human tyrosyl-DNA phosphodiesterase 1 (TDP1): qHTS in cells in absence of CPT | Potency, µM (highest dose often 46.2 µM), inactives show at the top dose activity change, negative = growth inhibition, hits mostly inhibitors | 420,000 tested, 15% active | DT40 Tdp1-/- hTDP1 cells, no CPT, ATP luminescence, 48 h; further: potency means the concentration at half of the fitted maximal effect; on the % scale 0 is the no-effect control and ±100 the full control effect; nearly all actives have a fitted effect of over 55% in size
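No-CPT arm: Tdp1-/-;hTDP1 DT40 cells (400/well) plus compounds, incubated ≥48 hr at 37 °C. Readout CellTiter-Glo luminescence.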
TDP1 cell CPT: DT40-hTDP1 cell growth loss with CPT; chicken DT40 Tdp1-/-;hTDP1 cells + 20 nM CPT, ATP luminescence, 48 h; 420,000 tested, 12% active; Potency, µM (titrated, usually from 46.2 µM), for inactives: at the highest dose activity change, negative = growth inhibition, actives largely listed as inhibitors; further: potency means the concentration at half of the fitted maximal effect; on the % scale 0 is the no-effect control and ±100 the full control effect; nearly all actives have a fitted effect of over 55% in size
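Cell growth measured by CellTiter-Glo luminescence after a minimum 48 h, 37 C compound exposure with 20 nM CPT in Tdp1-knockout DT40 cells stably expressing hTDP1, seeded 400/well; qHTS titration format.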
IL1B secr inh: inflammasome signaling inhibition, IL-1 beta readout; THP-1 LPS/ATP IL-1B secretion, AlphaLISA, 16 h; hits give low values; 360,000 tested, 4.7% active; activity change, % at 57.5 µM; in the data active means activity change below about -50%; inconclusive means mostly about -30% to -49%; further: on the % scale 0 is the no-effect control and ±100 the full control effect
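THP-1 cells pretreated 1 hr with compounds (up to 57.5 uM final), then stimulated with LPS (250 ng/mL final) plus ATP (1.25 mM final); secreted IL-1B measured by AlphaLISA after 16 hr, decreased signal indicating inhibition.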
HepG2 tox: kills HepG2 cells in TGF-b inhibitor counter-screen; Potency, µM (series often up to 46.1 µM), inactives show at the highest dose activity change, negative = cytotoxicity, usual class: cytotoxic; 410,000 tested, 0.76% active; HepG2 CAGA-GFP viability, ATP luminescence, 18 h; further: potency means the concentration at half of the fitted maximal effect
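HepG2 CAGA-GFP cells (1000/well, DMEM with 1% FBS) received compound, then TGF-beta at 500 pg/mL final, and were incubated 18 hours at 37 degrees C. Viability was read by CellTiter-Glo luminescence. Media-only wells were set as complete cell-killing and DMSO as no toxicity.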
The depositor's hits bear a star; ? = inconclusive; . = no result given; ! = not active in a repeat. The list is not random: actives were taken first. Their share in the collection is about 19%. Unless noted, the call rests on the fitted dose curve; in most records, active means well fitted curve in the direction sought with a large enough effect; inconclusive means small, poorly fitted or top-dose-only effect, or another doubt; inactive means no such curve, though single readings can be large; an effect the other way counts as inactive or inconclusive.

SMILES | S-ASM inh | TGFb inhibitor | DT40 TDP1 no CPT | TDP1 cell CPT | IL1B secr inh | HepG2 tox
COc1ccc(N2CCN(C(=O)Cn3ncc4c3-c3cc(C)ccc3OC4)CC2)cc1 | . | -11% | -18% | -20% | . | -3%
Cc1cc2nc3ccc(N(C)C)cc3nc2cc1N | -8% | -11% | 15µM* | ? | ? | -39%
N#CC1(Nc2ccc(Br)cc2)CCCC1 | 4% | 6% | -4% | 19% | -2 | 2%
COc1ccc(C(=O)Nc2ccc(-n3nncc3-c3ccc(OC)c(OC)c3)cc2)cc1 | . | ? | 21µM* | 21µM* | . | -32%
O=C(Nc1ccccc1N1CCCCC1)c1ccc([N+](=O)[O-])o1 | -15% | 0% | 16µM* | 21µM* | ? | -74%
Cc1ccc(C2=NS(=O)(=O)N(C)C(C(=O)N3CCCCC3)=C2)cc1 | 13% | 5% | -22% | -26% | 2 | -9%
Cc1cc(C)c(O)c(-c2cc(C(=O)Nc3cccnc3)[nH]n2)c1 | -4% | -5% | ? | ? | . | 3%
CCN(c1ccccc1)S(=O)(=O)c1ccc(Cl)c(NC(=O)CSc2nnc(C)s2)c1 | -2% | -14% | ? | ? | 4 | -18%
Cc1cccc(/C=C2\Sc3ccc(C(=O)N4CCC(C)CC4)cc3N(C)C2=O)c1 | -3% | ? | ? | ? | -54* | -24%
Cc1onc(-c2c(F)cccc2Cl)c1C(=O)N1CCN(S(C)(=O)=O)CC1 | 2% | 14% | -2% | -6% | -4 | -4%
CC(=O)c1cc(-c2ccccc2)n(CC(=O)Nc2cccc(C)c2)c1C | -3% | 0% | 15µM* | 18µM* | -4 | -55%
CN(C)c1ccc(-c2nc(-n3ccnc3)c3ccccc3n2)cc1 | . | . | 18µM* | 13µM* | . | .
CCC(=O)Nc1nc(C)c(-c2csc(Nc3cccc(O)c3)n2)s1 | -17% | ? | 3.7µM* | 6.5µM* | -75* | -54%
C(=Nc1ccc(Nc2ccccc2)cc1)c1ccc2ccccc2c1 | -2% | 0% | 12µM* | 13µM* | -69* | -8%
Cc1ccc(C(=O)N2CCC3(CC2)Oc2ccc(F)cc2C(=O)C32CC(c3ccc(Cl)cc3)=NO2)s1 (stereo unspecified) | 0% | 10% | -21% | -17% | ? | -3%
Cc1c(C(=O)Nc2ccccc2F)cnn1-c1ccccc1 | 1% | 18% | ? | ? | 0 | -11%
Cn1cc(CN2CCCC(C(=O)c3ccc(-c4ccccc4)cc3)C2)cn1 (stereo unspecified) | 1% | -5% | 16µM* | -24% | -13 | -43%
Cc1ccc(CNC(=O)c2ccc(Cn3c(SCc4ccccc4F)nc4cccnc43)cc2)cc1 | . | -18% | ? | ? | . | -26%
CN(C(=O)COc1ccccc1)c1ccc([N+](=O)[O-])cc1 | . | -12% | -14% | -10% | -24 | -17%
O=c1[nH]nc(N2CCOCC2)c(=O)[nH]1 | -1% | -4% | 16µM* | ? | 1 | -25%
CC(=O)Nc1cccc(-c2ccnc3c2CC(C(=O)Nc2cccc(OC(F)(F)F)c2)O3)c1 (stereo unspecified) | . | ? | 18µM* | ? | 9 | -18%
OC(c1ccccc1)C1CN(Cc2ccccc2)CCC1(O)c1ccccc1 (stereo unspecified) | 4% | -7% | ? | ? | -21 | -40%
CN(C)c1oc(/C=C/c2ccc(F)cc2)nc1C#N | . | . | -18% | -22% | . | -2%
